# Assays:
# Assay in all cases: DAPPL (digital affinity profiling via proximity ligation, sequencing); 10 mM Tris-HCl pH 7.5, 50 mM NaCl, 1 mM DTT, 4% glycerol, room temperature, 30 min; GST-TFs on glutathione beads, 16-mer random dsDNA library, 0.1% formaldehyde crosslink after washing; high values mean tight binding
# Conditions in all cases: protein: recombinant; tags: N-terminal GST; dsDNA, one strand shown
# FEV = target: T1, FEV (Homo sapiens, UniProt Q99581 1-238)
# T1 sequence: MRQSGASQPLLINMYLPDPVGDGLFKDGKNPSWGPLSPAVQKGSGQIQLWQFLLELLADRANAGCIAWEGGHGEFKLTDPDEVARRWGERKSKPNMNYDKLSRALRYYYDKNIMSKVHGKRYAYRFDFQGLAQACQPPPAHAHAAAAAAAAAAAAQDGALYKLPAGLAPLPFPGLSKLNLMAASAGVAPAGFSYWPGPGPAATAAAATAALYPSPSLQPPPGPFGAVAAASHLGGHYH
# Procedure, shortened: (§1)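 In yeast, human transcription factors were expressed with a GST fusion, then pulled down on glutathione beads and given DNA barcodes. Pooled with a tag-only sample, they were exposed to 200 nmole of a 16-mer random double-stranded DNA library (Tris/NaCl/DTT/glycerol buffer, room temperature, 30 min), washed, crosslinked with 0.1% formaldehyde, proximity-ligated using BsaI/T4 ligase for 1 h at 37 °C, PCR-amplified and read on an Illumina NextSeq500. Each hexamer's frequency of reads for a factor, divided by the matching frequency for the tag-only sample, gives the binding signal.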
# ETV5 = ETV5 (Homo sapiens, UniProt P41161 1-510)
# Sequence of ETV5 (P41161 whole entry): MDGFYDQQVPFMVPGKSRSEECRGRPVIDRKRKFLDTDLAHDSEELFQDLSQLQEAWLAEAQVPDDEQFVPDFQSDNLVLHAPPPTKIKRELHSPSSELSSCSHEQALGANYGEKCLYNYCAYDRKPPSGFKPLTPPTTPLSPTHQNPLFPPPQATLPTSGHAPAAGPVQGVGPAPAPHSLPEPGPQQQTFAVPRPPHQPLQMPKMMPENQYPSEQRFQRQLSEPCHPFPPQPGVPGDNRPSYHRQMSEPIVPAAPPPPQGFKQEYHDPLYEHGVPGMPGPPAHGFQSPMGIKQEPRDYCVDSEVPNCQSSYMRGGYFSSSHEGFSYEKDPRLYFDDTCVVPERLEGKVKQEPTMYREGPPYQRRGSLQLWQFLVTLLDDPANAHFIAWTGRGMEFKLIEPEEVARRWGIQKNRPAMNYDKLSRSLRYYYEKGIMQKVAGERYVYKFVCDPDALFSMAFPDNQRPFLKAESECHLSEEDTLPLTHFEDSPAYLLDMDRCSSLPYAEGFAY
# Procedure, shortened: as §1
# SPIC = target: T2, SPIC (Homo sapiens, UniProt Q8N5J4 1-248)
# T2 sequence: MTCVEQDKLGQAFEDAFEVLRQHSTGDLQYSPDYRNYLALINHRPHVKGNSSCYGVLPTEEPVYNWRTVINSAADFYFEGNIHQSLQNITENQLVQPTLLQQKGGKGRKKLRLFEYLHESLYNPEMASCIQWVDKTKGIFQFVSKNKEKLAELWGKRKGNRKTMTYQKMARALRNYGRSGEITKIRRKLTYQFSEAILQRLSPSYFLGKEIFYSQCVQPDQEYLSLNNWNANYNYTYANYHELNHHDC
# Procedure, shortened: as §1
# ELF4 = ELF4 (Homo sapiens, UniProt Q99607 1-663)
# Sequence of ELF4 (Q99607 whole entry): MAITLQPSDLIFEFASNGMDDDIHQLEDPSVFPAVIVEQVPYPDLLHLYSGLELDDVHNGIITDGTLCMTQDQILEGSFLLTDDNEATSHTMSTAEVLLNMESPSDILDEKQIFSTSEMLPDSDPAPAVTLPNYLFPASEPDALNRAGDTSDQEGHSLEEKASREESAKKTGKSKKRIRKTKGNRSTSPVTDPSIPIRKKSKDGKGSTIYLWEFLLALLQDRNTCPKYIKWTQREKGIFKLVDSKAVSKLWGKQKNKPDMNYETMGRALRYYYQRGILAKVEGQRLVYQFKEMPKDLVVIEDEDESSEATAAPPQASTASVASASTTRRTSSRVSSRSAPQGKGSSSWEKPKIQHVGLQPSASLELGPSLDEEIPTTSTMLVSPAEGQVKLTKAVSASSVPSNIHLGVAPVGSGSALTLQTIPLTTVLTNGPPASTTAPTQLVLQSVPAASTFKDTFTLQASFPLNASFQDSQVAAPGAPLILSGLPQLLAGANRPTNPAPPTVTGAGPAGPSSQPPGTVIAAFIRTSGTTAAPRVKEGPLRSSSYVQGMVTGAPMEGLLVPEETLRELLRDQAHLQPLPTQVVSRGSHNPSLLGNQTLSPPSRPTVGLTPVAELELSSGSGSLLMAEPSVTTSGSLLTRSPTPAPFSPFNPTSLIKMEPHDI
# Procedure, shortened: as §1
# ELK4 = target: T3, ELK4 (Homo sapiens, UniProt P28324-2 1-405)
# T3 sequence: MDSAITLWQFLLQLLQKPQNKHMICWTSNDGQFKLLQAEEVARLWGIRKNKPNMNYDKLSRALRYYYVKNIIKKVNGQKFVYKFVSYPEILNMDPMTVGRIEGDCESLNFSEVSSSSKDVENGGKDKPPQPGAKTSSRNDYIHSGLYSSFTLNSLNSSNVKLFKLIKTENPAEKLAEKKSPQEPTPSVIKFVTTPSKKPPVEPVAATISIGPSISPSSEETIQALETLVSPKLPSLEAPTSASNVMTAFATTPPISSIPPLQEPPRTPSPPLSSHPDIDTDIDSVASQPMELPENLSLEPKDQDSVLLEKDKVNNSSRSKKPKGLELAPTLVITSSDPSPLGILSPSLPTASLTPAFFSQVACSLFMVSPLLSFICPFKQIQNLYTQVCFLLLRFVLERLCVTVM
# Procedure, shortened: as §1
# ETV2 = target: T4, ETV2 (Homo sapiens, UniProt O00321 1-342)
# T4 sequence: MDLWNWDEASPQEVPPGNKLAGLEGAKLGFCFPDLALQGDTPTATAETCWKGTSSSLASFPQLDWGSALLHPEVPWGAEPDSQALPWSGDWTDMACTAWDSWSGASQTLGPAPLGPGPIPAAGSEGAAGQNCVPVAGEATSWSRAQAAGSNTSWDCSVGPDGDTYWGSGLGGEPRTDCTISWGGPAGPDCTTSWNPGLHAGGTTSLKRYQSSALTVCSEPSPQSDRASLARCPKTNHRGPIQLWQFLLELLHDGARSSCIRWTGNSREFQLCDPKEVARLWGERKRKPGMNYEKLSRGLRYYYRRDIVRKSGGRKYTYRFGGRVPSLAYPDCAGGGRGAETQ
# Procedure, shortened: as §1
# ETV1 = ETV1 (Homo sapiens, UniProt P50549 1-477)
# Sequence of ETV1 (P50549 whole entry): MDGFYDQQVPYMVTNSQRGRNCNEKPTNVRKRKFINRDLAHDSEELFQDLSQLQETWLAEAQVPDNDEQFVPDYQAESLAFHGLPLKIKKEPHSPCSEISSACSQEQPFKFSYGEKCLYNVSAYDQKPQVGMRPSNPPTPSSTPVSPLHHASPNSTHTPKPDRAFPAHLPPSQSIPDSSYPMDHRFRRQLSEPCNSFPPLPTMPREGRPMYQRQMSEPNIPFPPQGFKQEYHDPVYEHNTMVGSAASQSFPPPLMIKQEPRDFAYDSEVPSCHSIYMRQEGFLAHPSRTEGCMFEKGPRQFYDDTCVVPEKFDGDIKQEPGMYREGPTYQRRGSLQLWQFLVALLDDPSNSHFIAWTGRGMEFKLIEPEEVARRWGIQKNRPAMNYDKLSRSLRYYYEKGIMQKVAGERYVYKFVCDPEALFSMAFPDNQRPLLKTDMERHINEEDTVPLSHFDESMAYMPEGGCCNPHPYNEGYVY
# Procedure, shortened: as §1
# ERF = target: T5, ERF (Homo sapiens, UniProt P50548 1-548)
# T5 sequence: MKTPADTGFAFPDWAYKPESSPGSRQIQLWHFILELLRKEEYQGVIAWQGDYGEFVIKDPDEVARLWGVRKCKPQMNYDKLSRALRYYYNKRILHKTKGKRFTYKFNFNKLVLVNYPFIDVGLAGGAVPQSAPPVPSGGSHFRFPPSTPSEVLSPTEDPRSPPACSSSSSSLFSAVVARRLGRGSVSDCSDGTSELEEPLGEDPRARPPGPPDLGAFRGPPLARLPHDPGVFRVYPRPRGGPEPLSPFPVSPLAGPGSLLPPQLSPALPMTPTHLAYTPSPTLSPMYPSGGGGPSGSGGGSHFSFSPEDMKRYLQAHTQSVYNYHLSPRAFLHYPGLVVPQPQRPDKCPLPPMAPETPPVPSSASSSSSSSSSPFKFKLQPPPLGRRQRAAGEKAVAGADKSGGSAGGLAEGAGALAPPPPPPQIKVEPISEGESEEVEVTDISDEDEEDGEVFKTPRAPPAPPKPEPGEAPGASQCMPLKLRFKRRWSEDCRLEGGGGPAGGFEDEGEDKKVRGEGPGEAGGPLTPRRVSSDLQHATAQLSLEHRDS
# Procedure, shortened: as §1
# ETV3L = target: T6, ETV3L (Homo sapiens, UniProt Q6ZN32 1-361)
# T6 sequence: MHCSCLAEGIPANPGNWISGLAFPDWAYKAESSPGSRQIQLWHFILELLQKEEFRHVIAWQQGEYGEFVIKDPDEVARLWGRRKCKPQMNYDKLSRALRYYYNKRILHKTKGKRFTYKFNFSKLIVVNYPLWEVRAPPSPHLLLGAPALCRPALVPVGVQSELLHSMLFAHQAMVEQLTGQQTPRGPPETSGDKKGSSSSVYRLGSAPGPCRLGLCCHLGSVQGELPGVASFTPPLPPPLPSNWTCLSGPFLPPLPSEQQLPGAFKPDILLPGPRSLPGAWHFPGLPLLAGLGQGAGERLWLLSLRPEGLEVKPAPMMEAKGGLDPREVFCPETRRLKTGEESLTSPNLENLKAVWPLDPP
# Procedure, shortened: as §1
# ETS2 = target: T7, ETS2 (Homo sapiens, UniProt P15036 1-469)
# T7 sequence: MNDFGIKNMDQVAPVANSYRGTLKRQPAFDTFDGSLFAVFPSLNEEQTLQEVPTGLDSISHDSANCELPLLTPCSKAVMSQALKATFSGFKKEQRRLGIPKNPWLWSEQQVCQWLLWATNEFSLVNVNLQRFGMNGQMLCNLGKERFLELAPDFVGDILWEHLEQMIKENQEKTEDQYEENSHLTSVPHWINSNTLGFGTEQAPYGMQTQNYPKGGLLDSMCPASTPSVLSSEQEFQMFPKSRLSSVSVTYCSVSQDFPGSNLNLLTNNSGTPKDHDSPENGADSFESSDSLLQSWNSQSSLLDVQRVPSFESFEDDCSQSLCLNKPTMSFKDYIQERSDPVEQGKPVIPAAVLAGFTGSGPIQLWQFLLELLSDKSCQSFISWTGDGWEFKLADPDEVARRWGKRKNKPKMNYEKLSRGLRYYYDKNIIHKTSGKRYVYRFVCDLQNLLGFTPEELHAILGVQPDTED
# Procedure, shortened: as §1
# SPDEF = target: T8, SPDEF (Homo sapiens, UniProt O95238 1-335)
# T8 sequence: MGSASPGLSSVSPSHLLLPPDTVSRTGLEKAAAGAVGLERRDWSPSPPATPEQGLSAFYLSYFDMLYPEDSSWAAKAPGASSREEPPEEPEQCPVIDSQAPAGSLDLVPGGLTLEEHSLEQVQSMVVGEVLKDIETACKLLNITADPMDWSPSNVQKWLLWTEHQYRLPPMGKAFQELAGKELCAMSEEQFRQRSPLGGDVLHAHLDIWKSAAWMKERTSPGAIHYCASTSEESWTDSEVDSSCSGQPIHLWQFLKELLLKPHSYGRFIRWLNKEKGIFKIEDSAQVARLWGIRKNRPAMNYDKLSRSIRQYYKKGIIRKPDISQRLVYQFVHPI
# Procedure, shortened: as §1
# ETV7 = target: T9, ETV7 (Homo sapiens, UniProt Q9Y603 1-341)
# T9 sequence: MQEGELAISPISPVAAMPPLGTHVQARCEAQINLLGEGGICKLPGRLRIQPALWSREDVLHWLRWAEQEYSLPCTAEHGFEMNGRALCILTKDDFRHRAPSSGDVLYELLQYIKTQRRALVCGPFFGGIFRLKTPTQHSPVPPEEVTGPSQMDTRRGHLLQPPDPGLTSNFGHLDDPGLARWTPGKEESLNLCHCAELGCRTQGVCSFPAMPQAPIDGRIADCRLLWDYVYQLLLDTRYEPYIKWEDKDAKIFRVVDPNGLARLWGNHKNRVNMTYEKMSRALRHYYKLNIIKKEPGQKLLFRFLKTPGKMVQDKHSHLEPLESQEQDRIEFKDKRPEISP
# Procedure, shortened: as §1
# ELF5 = target: T10, ELF5 (Homo sapiens, UniProt Q9UKW6-2 1-255)
# T10 sequence: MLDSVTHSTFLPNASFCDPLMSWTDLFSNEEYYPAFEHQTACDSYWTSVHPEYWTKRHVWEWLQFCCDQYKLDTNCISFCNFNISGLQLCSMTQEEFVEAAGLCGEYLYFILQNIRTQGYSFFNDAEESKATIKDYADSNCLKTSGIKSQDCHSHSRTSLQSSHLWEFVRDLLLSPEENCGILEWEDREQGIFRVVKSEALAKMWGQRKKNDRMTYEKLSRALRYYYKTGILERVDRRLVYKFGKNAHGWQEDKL
# Procedure, shortened: as §1
# ETV3 = target: T11, ETV3 (Homo sapiens, UniProt P41162-2 1-143)
# T11 sequence: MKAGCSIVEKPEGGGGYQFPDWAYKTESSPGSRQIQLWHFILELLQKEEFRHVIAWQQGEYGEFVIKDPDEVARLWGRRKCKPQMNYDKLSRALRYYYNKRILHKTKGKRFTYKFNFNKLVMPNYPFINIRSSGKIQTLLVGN
# Procedure, shortened: as §1
# ETV6 = ETV6 (Homo sapiens, UniProt P41212 1-452)
# Sequence of ETV6 (P41212 whole entry): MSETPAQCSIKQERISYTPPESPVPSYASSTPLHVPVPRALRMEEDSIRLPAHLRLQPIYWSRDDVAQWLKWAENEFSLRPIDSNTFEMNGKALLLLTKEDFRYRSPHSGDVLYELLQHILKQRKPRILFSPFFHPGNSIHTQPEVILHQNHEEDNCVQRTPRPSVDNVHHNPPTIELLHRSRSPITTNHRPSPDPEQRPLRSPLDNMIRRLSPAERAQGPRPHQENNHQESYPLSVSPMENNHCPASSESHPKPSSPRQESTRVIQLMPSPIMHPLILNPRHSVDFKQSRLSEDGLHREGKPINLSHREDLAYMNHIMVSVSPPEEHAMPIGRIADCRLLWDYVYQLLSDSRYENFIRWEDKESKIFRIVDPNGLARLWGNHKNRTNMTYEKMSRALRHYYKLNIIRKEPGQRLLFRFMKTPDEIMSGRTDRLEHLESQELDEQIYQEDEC
# Procedure, shortened: as §1
# ELF3 = target: T12, ELF3 (Homo sapiens, UniProt P78545 1-371)
# T12 sequence: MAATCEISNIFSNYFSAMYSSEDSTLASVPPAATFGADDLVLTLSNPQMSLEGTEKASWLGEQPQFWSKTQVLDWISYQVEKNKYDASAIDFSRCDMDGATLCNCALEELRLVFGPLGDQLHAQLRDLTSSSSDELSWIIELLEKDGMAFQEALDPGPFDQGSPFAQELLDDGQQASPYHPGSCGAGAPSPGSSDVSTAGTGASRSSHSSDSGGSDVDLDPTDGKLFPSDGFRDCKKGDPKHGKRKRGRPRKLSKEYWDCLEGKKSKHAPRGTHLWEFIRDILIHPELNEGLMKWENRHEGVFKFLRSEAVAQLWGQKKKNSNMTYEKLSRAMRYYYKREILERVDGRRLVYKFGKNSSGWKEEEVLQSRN
# Procedure, shortened: as §1
Sequence,binding signal (FEV),binding signal (ETV5),binding signal (SPIC),binding signal (ELF4),binding signal (ELK4),binding signal (ETV2),binding signal (ETV1),binding signal (ERF),binding signal (ETV3L),binding signal (ETS2),binding signal (SPDEF),binding signal (ETV7),binding signal (ELF5),binding signal (ETV3),binding signal (ETV6),binding signal (ELF3)
GGTCCC,"1.1 fold enrichment (6-mer frequency, TF over GST control)","1.13 fold enrichment (6-mer frequency, TF over GST control)","1.18 fold enrichment (6-mer frequency, TF over GST control)","1.16 fold enrichment (6-mer frequency, TF over GST control)","1.29 fold enrichment (6-mer frequency, TF over GST control)","1.16 fold enrichment (6-mer frequency, TF over GST control)","1.3 fold enrichment (6-mer frequency, TF over GST control)","1.18 fold enrichment (6-mer frequency, TF over GST control)","1.25 fold enrichment (6-mer frequency, TF over GST control)","1.12 fold enrichment (6-mer frequency, TF over GST control)","1.29 fold enrichment (6-mer frequency, TF over GST control)","1.15 fold enrichment (6-mer frequency, TF over GST control)","1.13 fold enrichment (6-mer frequency, TF over GST control)","1.2 fold enrichment (6-mer frequency, TF over GST control)","1.09 fold enrichment (6-mer frequency, TF over GST control)",–
GTTACA,"1.18 fold enrichment (6-mer frequency, TF over GST control)","1.16 fold enrichment (6-mer frequency, TF over GST control)","1.14 fold enrichment (6-mer frequency, TF over GST control)","1.11 fold enrichment (6-mer frequency, TF over GST control)","1.26 fold enrichment (6-mer frequency, TF over GST control)",–,"1.11 fold enrichment (6-mer frequency, TF over GST control)","1.24 fold enrichment (6-mer frequency, TF over GST control)","1.06 fold enrichment (6-mer frequency, TF over GST control)","1.2 fold enrichment (6-mer frequency, TF over GST control)","1.21 fold enrichment (6-mer frequency, TF over GST control)","1.12 fold enrichment (6-mer frequency, TF over GST control)","1.14 fold enrichment (6-mer frequency, TF over GST control)","1.09 fold enrichment (6-mer frequency, TF over GST control)","1.07 fold enrichment (6-mer frequency, TF over GST control)","1.15 fold enrichment (6-mer frequency, TF over GST control)"

# Source: article PMC7862700, “An all-to-all approach to the identification of sequence-specific readers for epigenetic DNA modifications on cytosine”
